Out of some 1,400 compounds screened, about 560 (40%) were called active. The set was probably picked from earlier hits. The list shows a part of the results. Unmarked numbers belong to inactive results.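 How the source made its calls: active means mean inhibition over duplicate tests at 10 µM above 50%; inactive means the rest.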

The assay in a line: ASC/caspase-1 reporter retest in S. cerevisiae at one dose, specificity check for NALP1 project (AID 488857). The settings on record: S. cerevisiae ASC/Caspase-1, beta-galactosidase luminescence, 24 h; at 10 µM; stronger effect = higher value.
Regarding `CC(=O)OCC(=O)[C@H]1CC[C@H]2[C@@H]3CC=C4C[C@@H](O)CC[C@]4(C)[C@H]3CC[C@]12C`, the inhibition (usually the drop in the measured response relative to a control, in per cent) was 32.5%.

On to `Cc1cccnc1NC(=O)c1ccccc1NC(=O)C(C)(C)C`, for which the inhibition was 41.2%. In the case of `CC1Cc2ccccc2N1CC(=O)Nc1ccc2c(c1)OC(F)(F)O2` (centres undefined), the inhibition is 29.9%.

For `S=C(NCCc1ccccc1)Nc1ccc(Br)cc1`, the inhibition is 90.7% (active). Take `COc1ccc2cnn(-c3ccc(C)cc3)c(=O)c2c1OC`: the inhibition is 44%. Regarding `COc1cc(/C=C2/CCc3ccccc3C2=O)cc(OC)c1OC`, the inhibition was 69.8% (active).

As to `COc1cc(NC(=O)c2cccs2)cc(OC)c1`, the inhibition is 82% (active). The result for `Cc1ccc2cc3cc(C(=O)NCCCN4CCc5ccccc5C4)oc3nc2c1` reads 35%.

As to `O=C(NCCCn1ccnc1)c1ccc(Br)o1`, the inhibition is 24.1%. The result for `COc1ccc(-c2csc(N3C(=O)C4C5c6ccccc6C(c6ccccc65)[C@@H]4C3=O)n2)cc1` (some centres undefined) reads 34.7%; that for `O=[N+]([O-])c1cc2oc3c(c2c(C=NCc2ccccc2)c1O)CCCC3`, 42.5%.

Turning to `CCOC(=O)n1c(=O)n(Cc2ccccc2)c2ccccc21`, the inhibition was 47.1%. For the compound `Cc1nc(/N=C(\N)NC(=O)N2c3ccccc3Sc3ccccc32)nc2ccccc12`, the inhibition is 53.6% (active). The value for `CS(=O)(=O)N(CC(=O)Nc1ccccc1Sc1ccccc1)C1CCCCC1` was 19.4%; that for `CCN(CC)S(=O)(=O)c1ccc2oc(C(=O)NC3CCCc4ccccc43)c(C)c2c1` (centres undefined) was 23.3%; that for `O=C(/C=C/c1ccccc1Cl)c1ccc[nH]1` was 67.8% (active).

On to `CC(C)c1nc(SCC(=O)Nc2ccc3c(c2)OCCO3)n[nH]1`, for which the inhibition is 24.2%.

In the case of `CC(=O)Nc1cccc(OCCCNC(=O)C2CCC2)c1`, the inhibition was 39.1%. The result for `CCOc1ccc(/C=C/C(=O)c2ccccc2)cc1OC` reads 55.5% (active); that for `COc1ccc2nc3oc(C(=O)Nc4ccc(OC)c(OC)c4)cc3cc2c1`, 36.3%; that for `COc1ccc(CNCCC(c2ccc(F)cc2)c2ccc(OC)cc2)cc1` (centres undefined), 61.4% (active). Regarding `COc1ccc(C(=O)NCc2ccccc2)cc1S(=O)(=O)N1CCCc2ccccc21`, the inhibition is 39%.

With `CN(C)c1ccc(NC(=O)COC(=O)c2cc(Cl)ccc2[N+](=O)[O-])cc1`, the inhibition is 68% (active).

For the compound `Cc1cc(Cl)c(OCCOCCN2CCC(C)CC2)c(Br)c1`, the inhibition was 53.7% (active). With `O=[N+]([O-])c1cc(C(F)(F)F)ccc1NCCc1c[nH]c2ccc(O)cc12`, the inhibition is 70.5% (active).

Regarding `Cc1cc(=O)n2ccccc2c1C#N`, the inhibition was 15.6%. `Cc1cccc(N=C2NC(=O)/C(=C\c3cccs3)S2)c1`: the inhibition was 62.8% (active).

As for `N/C(Cc1ccccc1)=N\OC(=O)c1cccc2ccccc12`, the inhibition was 51.2% (active). Take `CCOC(=O)c1nn(-c2ccc(C)cc2)cc1C(=O)c1ccccc1`: the inhibition is 64.8% (active). On to `CC1(C)NC(=O)N(CCCCOc2ccc3ccccc3c2Cl)C1=O`, for which the inhibition is 48.8%. The value for `O=[N+]([O-])c1cc(S(=O)(=O)N2CCCCCC2)ccc1F` was 86.2% (active).

Consider `Cc1ccc2nc(N(CCCN(C)C)C(=O)c3sc4ccccc4c3Cl)sc2c1`, for which the inhibition was 31.8%. Turning to `O=S(=O)(Nc1ccncc1Cl)c1ccccc1`, the inhibition is 25.1%. For the compound `O=C(N/N=C/c1ccncc1)c1cc2ccccc2o1`, the inhibition was 41.4%. Take `Cc1ccc(Sc2nnc(Cc3ccccc3)c3ccccc23)cc1`: the inhibition was 48.1%. The value for `CCC(C)c1ccccc1NC(=O)CN1CCN(C/C=C/c2ccccc2)CC1` (centres undefined) was 55% (active). As to `O=C(Nc1ccc(Cl)c(Cl)c1)Oc1ccc(NC(=O)c2ccco2)cc1`, the inhibition is 54.6% (active).

As to `O=C(O)C1CCN(C(=O)c2csc(-c3ccc4c(c3)CCO4)n2)CC1`, the inhibition was 38.6%. As for `Nc1[nH]c(=O)ncc1F`, the inhibition is 81.2% (active). Take `O=C(CSc1ncn[nH]1)NC12CC3CC(CC(C3)C1)C2`: the inhibition is 19.1%. Turning to `Cn1c2c(c(=O)n(C)c1=O)C(NC(=O)C(C)(C)C)(C(F)(F)F)C(=O)N2` (centres undefined), the inhibition is 40.1%. `CCCNC(=O)c1nnsc1S(=O)c1ccc(Cl)cc1` (centres undefined): the inhibition is 96.7% (active).

Regarding `O=C1CSC(=S)N1c1cccc(O)c1`, the inhibition is 98.8% (active).

Consider `c1ccc2cc(CSCc3nc4ccccc4[nH]3)ccc2c1`, for which the inhibition was 71.4% (active). The value for `Cc1ccc(C(C[N+](=O)[O-])c2c(N)n(C)c(=O)n(C)c2=O)cc1` (centres undefined) was 98.2% (active); that for `CCOCCCn1c(=NC(C)=O)c(C(=O)OCC)cc2c(=O)n3ccccc3nc21` was 19.2%. Regarding `O=C(c1ccc(Br)o1)N(c1ccccn1)C1CCCCC1`, the inhibition was 33.8%.

For `CCCc1nc2ccc(NC(=O)c3ccco3)cc2c(=O)n1Cc1ccccc1Cl`, the inhibition was 40.2%.

`CCCc1cc(C(=O)O)c2ccccc2n1`: the inhibition was 39.6%. Regarding `CCOC(=O)c1sc(=S)n(-c2ccc(OC)cc2)c1C`, the inhibition is 48.9%. As to `COC(=O)c1ccc(Oc2ccc(S(=O)(=O)N3CCCCC3)cc2N)cc1`, the inhibition was 97.8% (active). As for `CCOC(=O)c1ccc(N2C(=O)C=CC2=O)cc1`, the inhibition is 82.3% (active).

As to `CC1CCCN(CCOCCOc2ccc(Br)cc2Cl)C1` (centres undefined), the inhibition is 59.5% (active). The value for `O=[N+]([O-])c1ccc(-c2ccn[nH]2)o1` was 36%; that for `Cc1ccc(N2C(=N)/C(=C3/Nc4ccccc4S3)C(c3ccccc3)C2=O)cc1` (centres undefined) was 38.5%.

Consider `O=c1c(O)c(-c2cccs2)oc2ccccc12`, for which the inhibition is 91% (active). Regarding `CCOC(=O)C1=C(O)c2ccccc2C(=O)/C1=C\c1ccc(C)cc1`, the inhibition was 24.1%. The result for `CC(C)Oc1ccc2c(=O)c(-c3ccccc3)coc2c1` reads 73.6% (active); that for `Cc1nc2c(ccc3c2ccc2nc(C)sc23)s1`, 38.2%; that for `N#Cc1ccc(-c2ccc(Cl)cc2)nc1SCC(=O)c1cccc(Cl)c1`, 25.2%.

Take `O=C(O)C1C2C=CC(C2)C1C(=O)NCc1ccc(Cl)c(Cl)c1` (centres undefined): the inhibition was 45.9%. On to `CCOC(=O)c1cc(-c2ccc(OC)cc2)nc2c1c(C)nn2CCC#N`, for which the inhibition is 49.6%. `COc1ccc(NCc2ccc([N+](=O)[O-])s2)cc1`: the inhibition is 30.4%.

Regarding `CC(C)C(NS(=O)(=O)c1ccc2c(c1)oc(=O)n2C)C(=O)N1CCN(C2CCCCC2)CC1` (centres undefined), the inhibition is 34.7%. Take `Cc1nc2nc3c(cn2n1)C(=O)CCC3`: the inhibition is 23.6%.

As for `Cn1c(=O)c([N+](=O)[O-])c(-n2cnc3ccccc32)c2ccccc21`, the inhibition is 14.3%. As for `O=C1c2ccccc2C(Nc2ccc(Cl)cn2)N1Cc1ccccc1` (centres undefined), the inhibition is 52.1% (active). The result for `Nc1nc(-c2ccco2)nn1S(=O)(=O)c1ccccc1` reads 21.7%. The result for `CCOC(=O)c1cnc2ccccc2c1Nc1cc(C(=O)O)ccc1C` reads 28.2%; that for `O=C(CSC1=NS(=O)(=O)c2ccccc21)Nc1ccccc1`, 43.5%. For the compound `COc1cc2nc(Cl)nc(N3CCN(C)CC3)c2cc1OC`, the inhibition is 30%. In the case of `CC(C)CC(=O)/C(=C\c1ccc(Cl)cc1Cl)n1cncn1`, the inhibition was 101% (active). With `Cc1nc(N)sc1N=Nc1ccc(Br)cc1`, the inhibition is 68.5% (active). Regarding `c1ccc(-c2ccc(-c3cn4c(n3)CCC4)cc2)cc1`, the inhibition is 93.3% (active). Take `O=C(Cn1cccc(C(F)(F)F)c1=O)c1ccc(Cl)cc1`: the inhibition was 20.5%. Consider `COc1ccc(-c2[nH]ncc2CN2CCC(OCc3ccccn3)CC2)c(F)c1`, for which the inhibition was 21.9%. As to `CCCCN(CC)S(=O)(=O)c1ccccc1`, the inhibition is 8.05%.

`Cc1ccccc1Cn1c(=N)n(CC(=O)c2ccc([N+](=O)[O-])cc2)c2ccccc21`: the inhibition was 53.6% (active). `CCCSc1nnc(C(C)C)n1N`: the inhibition was 26.2%.

`COc1ccc(C)cc1NC(=O)c1ccc(OC(F)F)cc1`: the inhibition is 66.2% (active). In the case of `CCN(CC)CCN1C(=O)c2ccccc2NC1c1ccc(N(C)C)cc1` (centres undefined), the inhibition was 31.9%.

On to `COc1ccccc1NC(=O)Nc1ccc2c(c1)nnn2C`, for which the inhibition was 25.1%. With `Cc1nc([N+](=O)[O-])c(Br)n1CC(=O)c1ccc(Cl)cc1`, the inhibition was 37.6%. For the compound `Cn1nc(-c2ccc(Cl)cc2)nc2c(=O)n(C)c(=O)nc1-2`, the inhibition was 97.8% (active).

Turning to `COc1ccc(-c2nc(N)n(S(=O)(=O)c3ccc(C)cc3)n2)cc1`, the inhibition is 63.5% (active). The result for `Cc1cc(C)cc(NS(=O)(=O)c2ccc(NC(=S)NC(=O)c3ccc(Br)o3)cc2)c1` reads 43.1%; that for `CCOC(=O)c1c(C)n(C)c2cc(-c3ccc(C)cc3)c(O)cc12`, 41.5%. For `CCOc1ccc(NC(=O)c2csc3c2CCCC3)cc1`, the inhibition was 70.2% (active).

For `Cc1ccc2cc(CN(Cc3ccco3)C(=O)NC3CCCCC3)c(=O)[nH]c2c1C`, the inhibition is 42.8%.

As to `COc1cccc(-c2nn(C)c3sc(C(=O)N4CCOCC4)cc23)c1`, the inhibition is 51.4% (active). Turning to `COc1ccccc1OCC(=O)N/N=C/C=C/c1ccc([N+](=O)[O-])o1`, the inhibition is 15.4%.

As to `Brc1cccc(OCCN2CCCCC2)c1`, the inhibition was 49.1%. Take `CNC(=O)C(NC(=O)c1ccccc1)=C(C)C`: the inhibition is 38.2%.

As to `Cc1ccccc1N=C/C=C1\N(C)c2ccccc2C1(C)C`, the inhibition was 42.5%. Consider `CCOC(=O)C(=Cc1cc(=O)c(OC)co1)C(=O)OCC`, for which the inhibition is 85.2% (active). The result for `O=C(CN1CCCCC1)Nc1cccc(Oc2ccccc2)c1` reads 38.8%; that for `Cc1c(Cl)c([N+](=O)[O-])nn1Cc1ccc(C(=O)N/N=C\c2ccccn2)o1`, 31.1%; that for `Cc1sc(N)nc1-c1ccc(Oc2ccccc2)cc1`, 76.5% (active). Consider `O=C(/C=C/c1ccc2c(c1)OCCCO2)c1ccccc1O`, for which the inhibition is 61.2% (active).

Values taken from PubChem BioAssay AID488857 (Sanford-Burnham Center for Chemical Genomics, 2010).
